According to PubChem BioAssay (NCI):
The panel holds about 79,000 compounds, 15% with a hit somewhere; the sample as a whole holds those more often. A number with no mark means an inactive call. Calls of active or inactive are those of the source. Cut-off read from the data, not from the text of the source: active = growth inhibition above about 70%; inactive = the rest.

test: NCI Yeast Anticancer Drug Screen. Data for the mlh1 strain (AID 171);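 note: 0% = growth of vehicle-treated control cultures of the same strain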; conditions: S. cerevisiae mlh1 strain growth inhibition; at 11.0 µM; hits give high values
Outline: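 Growth of the mutant yeast strain after compound exposure, expressed as inhibition relative to vehicle-only controls.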

| Compound | growth inhibition |
| --- | --- |
| CCC/C(Cl)=N\OC(=O)Nc1cccc(C(F)(F)F)c1 | 16% |
| [O-][n+]1c2ccc(O)cc2nc2ccc(Cl)cc21 | 28% |
| Clc1ccccc1C1OC1c1ccccc1Cl (centres undefined) | -35% |
| c1ccc2c(c1)c1ncccc1c1nccnc21 | -2% |
| CC(=O)Nc1ccc2c(c1)C(=Nc1ccc(C(=O)O)cc1)c1ccccc1-2 | 2% |
| COc1ccc(OC)c2cc3ccccc3cc12 | 8% |
| COc1cc(C2c3cc4c(cc3OC(NNc3ccccc3)C2C)OCO4)cc(OC)c1OC (centres undefined) | 24% |
| O=C1c2cc([N+](=O)[O-])ccc2-c2cccc(F)c21 | 13% |
| CCCCCCCCCCCC(=O)N(C)C | -26% |
| CCCCCCCCCCCC1=C(O)C(=O)C=C(O)C1=O | 37% |
| Cc1ccc(CSC(N)=Nc2ccccc2)cc1C | -6% |
| CCCCCCCCCCC1CCC(=O)O1 (centres undefined) | 0% |
| O=[N+]([O-])c1cc(CCl)ccc1CCl | 58% |
| Nc1ccc2c(c1)C(=O)c1cccc(N)c1C2=O | 32% |
| CCCCCCCCCCNC(=O)OCC | 1% |
| CC1=C(C)Cc2c(O)ccc(O)c2C1 | 12% |
| COc1ccc2c(c1)C(=O)c1ccccc1C2 | 4% |
| CCC(=O)OCCn1c2nc(=O)[nH]c(=O)c-2nc2cc(C)c(C)cc21 | -5% |
| O=C(OCCN1CCCCCC1)C(c1ccsc1)C1CCCCC1 (centres undefined) | 24% |
| Oc1c(Br)cc(Br)cc1C1CCCCC1 | -5% |

| Compound | growth inhibition |
| --- | --- |
| CC1(C)[C@@H]2CC[C@]1(C)[C@H](OC(=O)CSC#N)C2 | 29% |
| S=C(N/N=C(/c1ccccc1)c1ccccn1)N1CCCCCC1 | 4% |
| Cc1ccc2[nH]c3c(C)c4cc[n+](C)cc4c(C)c3c2c1 | 14% |
| CNC(=O)OCc1c(COC(=O)NC)c(-c2ccc(-c3ccccc3)cc2)n(C)c1C | -11% |
| COc1ccccc1/C=C1\Sc2scc(-c3cccc([N+](=O)[O-])c3)[n+]2C1=O | 99% (active) |
| O=[N+]([O-])c1ccc2c(c1)C(N1CCN(CCO)CC1)Cc1ccc(F)cc1S2 (centres undefined) | -2% |
| Cc1ccc(CCC2=CCCc3c2ccc2ccccc32)cc1 | -4% |
| O=[N+]([O-])c1cccc2nccc(NCCCO)c12 | -3% |
| Cc1ccc(-n2cc(-c3ccc(Cl)cc3)c(C#N)c2N)cc1 | -1% |
| Cc1ccc(S/N=C\c2ccccc2O)cc1 | -2% |
| O=C(O)C1OC1(c1cccc(Cl)c1)c1ccccc1Cl (centres undefined) | -10% |
| NC(=S)N/N=C\c1nccc2ccccc12 | 34% |
| Clc1cccc(C(Nc2nncs2)Nc2nncs2)c1Cl | 3% |
| O=C(OCC=C1CCCC1)c1cc([N+](=O)[O-])cc([N+](=O)[O-])c1 | 22% |
| O=C(Nc1ccccc1)C(=O)C(C(=O)c1ccccc1)C(c1ccccc1)c1ccccc1 (centres undefined) | 3% |
| N#CN1C2CCC1CC(=O)C2 | -13% |
| COc1ccccc1C(=O)OCC1CCCN2CCCCC12 (centres undefined) | 73% (active) |
| CCNc1nnc(CSc2nc(-c3ccccc3)c(-c3ccccc3)[nH]2)s1 | 0% |
| O=C1c2ccccc2-c2n[nH]c3cccc1c23 | 9% |
